Results on 54 compounds are retold here after ChEMBL document CHEMBL4513216, “Probing the Open Global Health Chemical Diversity Library for Multistage-Active Starting Points for Next-Generation Antimalarials” (ACS Infect Dis, 2020).

The campaign covered roughly 69,000 compounds. About 8,600 (12%) showed an effect of 50% or more. The sample holds strong results, similar compounds and a random draw of the others, so the mix is not that of the screen.

For the assay, the system named is Plasmodium berghei. Kind of assay: Screen against P. berghei liver stage (PbLuc), transformed with Luciferase, at 10uM. The class given is functional, HepG2. The following applies: tested at 10 uM.
For `c1ccc(CN2CCc3c(COCc4ccncc4)cncc3C2)nc1`, the INHIBITION worked out at 3.81%.

For the compound `CN(C)c1ncccc1CNC(=O)NCc1cccs1`, the INHIBITION is reported as 41.2%.

Turning to `c1ccc(Cn2ccnc2CNCC2CCCN2c2cccnn2)cc1` (centres undefined), the INHIBITION is 4.71%.

Turning to `Cc1oncc1C(=O)N1CC2CC1(C(=O)N1CCCC1)C2`, the INHIBITION amounted to -15.9%.

`CC(C)c1nc(CS(=O)(=O)Cc2noc(C3CC3)n2)cs1`: the INHIBITION is recorded as 47.6%.

As for `O=C1CSC(c2ccc(O)cc2)c2sccc2N1` (centres undefined), the INHIBITION is 88.1%.

In the case of `O=C(c1cnccn1)N1CCC(Cc2cnc3[nH]ccc3c2)CC1`, the INHIBITION is 17.1%.

With `CC(C)Oc1ncccc1CNC(=O)c1ccccn1`, the INHIBITION was -48.4%.

As to `Cc1ccc(N2CCCc3sc(C(=O)NCc4ccncc4)nc32)nn1`, the INHIBITION is on record as 42.5%.

On to `CC(=O)N1CCCCC[C@@H]2[C@@H]1[C@H](c1cccc(F)c1)CN2C(C)=O`, for which the INHIBITION is 20.1%.

In the case of `CC(C)(C)c1nc(CN2CCCC(c3noc(C4CC4)n3)C2)no1` (centres undefined), the INHIBITION is reported as -41.1%.

With `O=C1N(Cc2cccc(Cl)c2)CCC12CCCNC2` (centres undefined), the INHIBITION was found to be -15.9%.

In the case of `Cc1ccc2cc(C(=O)N3CCCC3Cn3cccn3)[nH]c2c1` (centres undefined), the INHIBITION amounted to -167%.

Turning to `CC(C)Oc1ccc(C(=O)N2CCC(Nc3cccnn3)CC2)cn1`, the INHIBITION is -73.2%.

Take `O=C1C[C@H]2[C@H](CCN2C(=O)c2ccno2)N1CC1CC1`: the INHIBITION is on record as 41.4%.

Regarding `Cn1cc(CN(C/C=C/c2ccccc2)C2CC2)cn1`, the INHIBITION is reported as -59.5%.

For `O=C(C1CNCCN1C(=O)CCOc1ccccc1)N1CCCC1` (centres undefined), the INHIBITION came out at -27.5%.

For the compound `Cc1noc(C)c1CN1C[C@H](OCC(=O)N(C)C)[C@H]2OCCC[C@H]21`, the INHIBITION was found to be 10.5%.

Consider `CCC[C@@H]1CN(Cc2cc3c(cc2OC)OCCO3)C[C@H]1C(=O)O`, for which the INHIBITION worked out at 54.4%.

For the compound `CCOC(=O)CNC(=O)NCc1cccn1Cc1ccccc1F`, the INHIBITION was determined as 56.5%.

In the case of `CC(C)NC(=O)c1ccc2nnc(C3CCN(S(C)(=O)=O)C3)n2c1` (centres undefined), the INHIBITION is 10.6%.

Take `O=C(CCN1CCOCC1)NC(Cc1ccsc1)c1nccs1` (centres undefined): the INHIBITION was 5.055%.

For the compound `O=C1[C@@H]2CCN(Cc3ccoc3)C[C@@H]2OCCN1Cc1cccnc1`, the INHIBITION stood at 12.5%.

For `CC(c1nc(-c2ccccc2)no1)N1CC(n2cccn2)C1` (centres undefined), the INHIBITION is -66.5%.

With `CC1(C(=O)N2CCOCC2)CNCCO1` (centres undefined), the INHIBITION was 6.9%.

Take `c1cnc(N2CCOCC3(CN(Cc4nccs4)CCO3)C2)nc1` (centres undefined): the INHIBITION is reported as -34.7%.

`c1coc(CNc2ncc3c(n2)C2(CCNC2)COC3)c1` (centres undefined): the INHIBITION is 29.8%.

In the case of `CN(C)CC(=O)NC1CC(=O)N(CCc2ccccc2)C1` (centres undefined), the INHIBITION is 11.2%.

With `COCCO[C@H]1CCN(Cc2cnn(C)c2)[C@H]1Cc1cccnc1`, the INHIBITION is listed as 9.51%.

Turning to `CCCC(C)N(C)Cc1nnc(-c2ccco2)o1` (centres undefined), the INHIBITION was 26.9%.

As for `O=C(O)c1ccccc1-c1ccc(CN2CCCC(O)C2)cc1` (centres undefined), the INHIBITION is given as 48.6%.

For the compound `COCCC(=O)N1CCC2(CN(Cc3cccc(Cl)c3)C2)C1`, the INHIBITION was 81.2%.

Regarding `CC(NC(=O)COc1cccc[n+]1[O-])C1CC1` (centres undefined), the INHIBITION came out at 76.7%.

In the case of `CCNc1ncc(C(=O)N[C@@H](C)[C@H](O)c2ccccc2)cn1`, the INHIBITION is on record as 71.2%.

Regarding `CCCOC(=O)N1CCn2nc(-c3nc4ccccc4n3C)cc2C1`, the INHIBITION is 61.1%.

On to `CCc1nc(C2CCCN2C(=O)c2cc3c(s2)CCC3)no1` (centres undefined), for which the INHIBITION was 7.08%.

Regarding `COc1cccc(CN2CCC(c3nn(CCN)c4nccnc34)C2)c1` (centres undefined), the INHIBITION was 7.52%.

As to `COc1ccc2cc(C(=O)NCCc3nc(C)no3)[nH]c2c1`, the INHIBITION turned out to be -1.79%.

As to `Cc1ccc(CC(=O)N2CCOC(c3ncc(CN(C)C)[nH]3)C2)s1` (centres undefined), the INHIBITION is reported as 7.19%.

Turning to `Cc1ccnn1CC(=O)N(C)Cc1cnn(-c2ccccc2)c1`, the INHIBITION is recorded as 50.8%.

Consider `CC(=O)N(C)Cc1ncn2c1CN(C(=O)C1CCCO1)CCC2` (centres undefined), for which the INHIBITION worked out at -0.453%.

With `Cc1ccc(C(=O)N2CC[C@@H](N(C)C)[C@@H]2Cc2cnn(C)c2)cn1`, the INHIBITION was 15.9%.

As for `COCCN1C(=O)CO[C@H]2CN(S(=O)(=O)c3ccccc3)C[C@H]21`, the INHIBITION was -6.3%.

For the compound `Cc1cc(CN2CC[C@H]3C[C@H](C(=O)N(C)C)O[C@@H]3C2)no1`, the INHIBITION was 23.9%.

For `Cc1noc(CNc2ccc(OC(F)F)cc2OC(F)F)n1`, the INHIBITION is reported as -29.9%.

`CNC(=O)c1cc(C)n(-c2cccc(OC)c2)c1C`: the INHIBITION was -3.2%.

As to `CN1CCOC(C)(C(=O)N2CCSCC2)C1` (centres undefined), the INHIBITION was 18.3%.

`O=C(c1cc(C2CC2)[nH]n1)N1CCN(Cc2ccsc2)CC1`: the INHIBITION came to 36.4%.

`Cc1nccc(N[C@H]2CN(C(=O)CN3CCCC3=O)C[C@@H]2C(C)C)n1`: the INHIBITION was found to be 62.9%.

With `COc1ncnc2c1CCN(Cc1cccc(C)n1)CC2`, the INHIBITION came to 10.7%.

With `COCCNC(=O)[C@H]1C[C@@H]2CCN(Cc3ccoc3)C[C@H]2O1`, the INHIBITION was found to be 30.1%.

For the compound `CC(C)n1cc(CN2CCCN(C(=O)c3ccc[nH]3)CC2)cn1`, the INHIBITION is given as 52.1%.

With `CN(C)C1CCCN(C(=O)c2cccc(-c3ncc[nH]3)c2)CC1` (centres undefined), the INHIBITION was found to be 12.8%.

Take `CCOCCC1(C(=O)N2CCCC(c3ncc[nH]3)C2)CCCC1` (centres undefined): the INHIBITION came to 72%.
